These results are taken from PubChem BioAssay AID2459 (The Scripps Research Institute Molecular Screening Center, 2010).

The list shows a part of the results. Values without a mark were called inactive. Activity calls are given as the source filed them.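 How the source made its calls: active means average inhibition across triplicates above the hit cutoff set in the primary screen (cut at about 32% in these data); inactive means the rest.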

The target in the experiment is Female germline-specific tumor suppressor gld-1 (Caenorhabditis elegans) (UniProt Q17339). Kind of experiment: GLD-1/TGE RNA binding inhibitors, retest, confirmation, biochemical, fluorescence polarization, triplicate (AID 2459).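 Further: 0% = GLD-1 with RNA probe and DMSO and 100% = wells lacking GLD-1.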 Particulars: GLD-1/FL-TGE RNA fluorescence polarization, at 5.96 µM, active compounds read high.
Sequence of Female germline-specific tumor suppressor gld-1 (Caenorhabditis elegans) (Q17339 whole entry, looked up): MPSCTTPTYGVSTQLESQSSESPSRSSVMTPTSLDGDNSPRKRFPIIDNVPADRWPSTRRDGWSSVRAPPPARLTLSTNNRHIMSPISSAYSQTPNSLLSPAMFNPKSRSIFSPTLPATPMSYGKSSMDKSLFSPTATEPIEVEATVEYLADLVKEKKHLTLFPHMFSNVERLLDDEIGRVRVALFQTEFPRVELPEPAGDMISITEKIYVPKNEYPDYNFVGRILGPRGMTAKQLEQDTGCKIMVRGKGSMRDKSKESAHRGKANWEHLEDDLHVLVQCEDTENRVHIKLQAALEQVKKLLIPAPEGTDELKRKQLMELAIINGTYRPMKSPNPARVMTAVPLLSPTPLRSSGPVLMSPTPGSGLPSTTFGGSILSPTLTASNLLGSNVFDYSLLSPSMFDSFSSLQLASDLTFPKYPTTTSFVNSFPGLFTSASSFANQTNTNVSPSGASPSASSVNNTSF
Turning to `COc1cc([C@H](Cc2ccccc2)NC(C)=O)oc(=O)c1`, the inhibition was 25.8%.

For `Oc1ccc2ccccc2c1N=Nc1nccs1`, the inhibition was 8.17%.

`COc1cc(C(=O)NCc2ccc3c(c2)cc(C)n3C)cc(OC)c1OC`: the inhibition was 5.96%.

`COCCOC(=O)c1sc(=S)n(CCOC)c1N`: the inhibition was 47.7% (active).

Consider `CN(CCOc1ccccc1)C(=O)c1cc(-c2ccco2)nc2ccccc12`, for which the inhibition is -3.07%.

For `CCCn1c(C2CCCN2c2nc(-c3ccc(C)cc3)cs2)nc2cc(Cl)c(N3CCCCC3)cc21` (stereo not given), the inhibition is -4.07%.

With `COc1ccc(Nc2ccc([N+](=O)[O-])cn2)cn1`, the inhibition is 18.7%.

Consider `O=C1c2ccccc2-c2ncnc3c(N4CCOCC4)cc(N4CCOCC4)c1c23`, for which the inhibition is -4.23%.

For `CC1CC(C)CN(S(=O)(=O)c2cccc(C(=O)N3C(=O)c4cccc(N)c4C3=O)c2)C1` (stereo not given), the inhibition was 1.78%.

For the compound `COc1ccc2[nH]c(C)c(CCN(Cc3cccs3)C(=S)Nc3ccccc3OC)c2c1`, the inhibition was -3.16%.

With `CCCN(CC(=O)Nc1ccccc1OC)C(=O)CCC(=O)c1ccc(F)cc1`, the inhibition was -0.97%.

With `O=C1c2ccccc2C(=O)c2c1cccc2N1CCN(CCO)CC1`, the inhibition is 16.5%.

For the compound `O=c1[nH]c(=O)c2nc3ccccc3nc2[nH]1`, the inhibition is 101% (active).

`COc1ccc(-c2nc(CS(=O)CC(=O)NCc3ccccn3)c(C)o2)cc1` (stereo not given): the inhibition is 61.1% (active).

With `C=C1CCN([C@@H](Cc2ccccc2)C(=O)N2CCOCC2)S(=O)(=O)c2ccccc21`, the inhibition was -0.33%.

The term inhibition denotes the drop in the measured response relative to a control, in per cent.
